Screens as filed in PubChem.
Sampled rows, rich in hits. Any-hit rate of the full collection: about 8.9%.
KB-V1 MDR tox = KB-V1 MDR subline cytotoxicity. 400,000 tested, 3.4% active. Potency, µM (titrated, usually from 46.1 µM), usual class: cytotoxic. KB-V1 MDR cells viability, CellTiter-Glo, 72 h. AID 1347076; also: nearly all actives have a fitted effect of over 60% in size
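Drug-selected KB-V1 cells, grown in DMEM lacking phenol red with 10% FBS, receive compound titrations; after three days at 37 degrees C, surviving cell ATP is quantified by CellTiter-Glo luminescence and responses normalized and curve-fitted.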
D3 antag = D3 dopamine receptor (human) antagonism; P35462; D3R cells, DiscoveRx beta-arrestin luminescence, antagonist mode; hits give low values; max response, negative = inhibition, %; 360,000 tested, 2.5% active; AID 652054; in the data active = max response below about -50%; inconclusive = no clear call, values can overlap the other calls
Target sequence (P35462 whole entry, looked up): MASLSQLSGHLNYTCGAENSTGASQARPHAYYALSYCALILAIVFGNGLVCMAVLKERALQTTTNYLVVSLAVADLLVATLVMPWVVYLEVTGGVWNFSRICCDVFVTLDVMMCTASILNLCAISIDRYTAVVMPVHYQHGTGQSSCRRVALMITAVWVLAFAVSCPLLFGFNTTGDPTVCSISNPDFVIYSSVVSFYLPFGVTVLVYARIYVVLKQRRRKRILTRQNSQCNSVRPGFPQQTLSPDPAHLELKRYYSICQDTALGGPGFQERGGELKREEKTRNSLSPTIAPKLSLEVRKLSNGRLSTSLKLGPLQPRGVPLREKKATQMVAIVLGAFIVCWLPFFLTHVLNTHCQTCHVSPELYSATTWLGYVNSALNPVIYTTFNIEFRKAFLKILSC
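Cells expressing the human receptor were seeded at 1500 cells/well, incubated overnight at 37 degrees C in 5% CO2, then exposed to library compounds with dopamine controls for 90 minutes at 37 degrees C before luminescent detection.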
KB-3-1 tox = kills parental KB-3-1 adenocarcinoma cells. 400,000 tested, 1.4% active. KB-3-1 viability, CellTiter-Glo ATP luminescence, 72 h. Potency, µM (doses to about 46.1 µM), usual class: cytotoxic; also: nearly all actives have a fitted effect of over 60% in size
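Cells are dispensed, compounds pinned in, plates held at 37 °C for 72 h, then CellTiter-Glo is added and luminescence read after 10 minutes. Cell line: parental KB-3-1 in phenol-red-free DMEM, 10% FBS.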
SW480 rereplic = DNA re-replication induction in SW480 cells | SW480 DNA re-replication, Hoechst DNA content imaging, 48 h | AID 624297 | 340,000 tested, 1.8% active | Potency, µM (titrated, usually from 46.1 µM), usual class: activators; also: nearly all actives have a fitted effect of over 55% in size
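250 cells/well; 23 nL cpd via pin tool; 48 hr, 37 C, 5% CO2; Hoechst 40 min; imager read of total nuclear intensity, ex 405/em 500-530 nm.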
MCF10A rerep = induces DNA re-replication in MCF 10a normal breast cells | MCF 10A DNA re-replication, Hoechst nuclear intensity, 48 h | Potency, µM (titrated, usually from 46.1 µM), actives largely listed as activators | 350,000 tested, 2.9% active | AID 624296; also: nearly all actives have a fitted effect of over 50% in size
D3 ag = D3 dopamine receptor (human) agonism | D3R DiscoveRx beta-arrestin cells, luminescence, 90 min | max activation, % | 410,000 tested, 0.58% active; in the data active = max activation above about 30%
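Agonist mode: compounds and dopamine controls were applied to plated cells for 90 min at 37 degrees C after an overnight attachment at 1500 cells/well. Luminescent read-out followed 30 - 60 minutes at room temperature with DiscoveRx detection reagent.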
Hits are given with their value; . = inactive; ? = inconclusive; / = no result shown; [ ] = dose if it differs, or a comment. Unless noted, calls follow the shape of the dose curve; as a rule, active = well fitted curve in the direction sought with a large enough effect; inconclusive = small, poorly fitted or top-dose-only effect, or another doubt; inactive = no such curve, though single readings can be large; an effect the other way counts as inactive or inconclusive.

SMILES | KB-V1 MDR tox | D3 antag | KB-3-1 tox | SW480 rereplic | MCF10A rerep | D3 ag
C=CCN1C(=O)S/C(=C\c2ccc3c(c2)n(C)c(=O)n3C)C1=O | 18µM | . | . | . | . | .
N#Cc1nc(-c2cccs2)oc1NCCN1CCOCC1 | ? | . | . | . | . | .
CC(=O)OCCCCCCCCCCC[N+]1(C)CCCCC1 | ? | . | . | .[1.84 µM] | . | .
CCOC(=O)c1c(NC(=O)/C=C/C(=O)O)sc(C)c1-c1ccc(Cl)cc1 | . | . | ? | . | 2.9µM | .
O=C(CSc1ccc(Cl)cc1)N1CCN(c2ccc([N+](=O)[O-])cc2Cl)CC1 | 16µM | . | ? | . | ? | .
Cc1c(C(=O)NCc2cccc(Cl)c2)sc2nc3n(c(=O)c12)CCC3 | . | / | . | / | / | .
O=C(c1ccc(N2CCOCC2)c([N+](=O)[O-])c1)N1CCN(c2ccccc2)CC1 | . | . | . | . | . | .
CCN(CC)CCOC(=O)c1ccc(NC(=O)Cn2ncc3c2-c2cc(C)ccc2OC3)cc1 | ? | / | . | / | / | .
COc1ccccc1N1CCN(c2nc(C)nc3c2oc2ccccc23)CC1 | 1.1µM | . | 1.4µM | ? | ? | .
CCOc1ccc(C(C)=O)cc1N1C(=O)C2C3C=CC(C3=C(C)C)C2C1=O (stereo not drawn) | 16µM | . | . | . | . | .
Cc1cc(C)n(-c2nnc(Nc3ccc(C)c(C)c3)c3ccccc23)n1 | . | / | . | / | / | .
Cc1ccccc1CN1CCN(c2ccc(S(=O)(=O)N3CCCC3)cn2)CC1 | 9.2µM | . | ? | . | ? | .
CCOC(=O)c1noc2nc(C)n(CC(=O)Nc3cc(Cl)ccc3OC)c(=O)c12 | . | / | . | / | / | .
CC(=O)c1c(C)oc2c1cc(NS(=O)(=O)c1ccc(Br)cc1)c1ccccc12 | ? | / | 5.17µM | / | / | .
COc1ccc(NC(=O)C2CC3C=CC2C3)c([N+](=O)[O-])c1 (stereo not drawn) | 20.6µM | . | . | . | . | .
COCCCNCCOCCOc1ccc(C)cc1[N+](=O)[O-] | . | -54 | . | . | .[0.0737 µM] | .
COc1cccc(-c2cc(CC3(O)CCN(CCCc4ccccc4)CC3)on2)c1 | . | -95.8 | . | . | ? | .
O=C(NNC(=S)Nc1ccccc1)NNC(=S)Nc1ccccc1 | . | -70 | . | . | . | .
COc1ccc2nc(SCC(=O)NC3CCCCC3)[nH]c2c1 | . | . | . | . | . | .
O=C(Nc1ccccc1N1CCCC1)c1ccc([N+](=O)[O-])o1 | ? | . | 23.1µM | 5.17µM | 23.1µM | .
CCCN(CCC)CCCNC(=O)c1cc2cc3ccc(OC)cc3nc2o1 | . | ? | . | . | . | .
C/C(=N\NC(=O)c1ccc(Br)o1)c1cc2c(cc1NC(=O)CCC(=O)O)OCO2 | . | . | . | . | . | .
CCC[C@H]1C[C@H](C(=O)N[C@@H]([C@H]2O[C@@H](SC)[C@@H](O)[C@@H](O)[C@@H]2O)[C@H](C)Cl)N(C)C1 | / | / | / | . | . | /
CN(CC(=O)Nc1ccc(F)cc1)C(=O)c1ccc2ccccc2n1 | . | ? | . | 5.17µM | . | .
O=C(CSc1ncc(C(F)(F)F)cc1Cl)N1CCN(S(=O)(=O)c2ccc(Cl)cc2)CC1 | . | . | . | . | . | .
SMILES | KB-V1 MDR tox | D3 antag | KB-3-1 tox | SW480 rereplic | MCF10A rerep | D3 ag
COc1ccc(CCNC(=O)c2ccc(CS(=O)(=O)Cc3ccc(C)cc3)o2)cc1OC | ? | . | . | / | / | .
CCn1c2ccccc2c2nnc(SCC(=O)NC(CC(C)C)C(=O)OC)nc21 (stereo not drawn) | 5.17µM | ? | . | . | . | .
COc1ccc(NC(=O)CSc2nc(C)cc(C)c2C(=O)Nc2cccc(C)c2)cc1 | . | / | . | / | / | .
CCOc1ccc(C(=O)Nc2c(C(=O)c3ccc(OC)cc3)oc3ccccc23)cc1 | . | / | . | / | / | .
CCc1ccccc1NC(=O)c1ccc2nc(C(C)C)oc2c1 | ? | / | ? | / | / | .
COc1ccc(-c2nnc3n(CCc4ccccc4)c(=O)c4ccccc4n23)c(OC)c1 | ? | . | . | . | 21µM | .
c1cc2c(cc1CN1CCOCC1)OCO2 | . | . | . | . | . | .
CC(=O)c1cccc(NC(=O)C2=CC(c3ccc4c(c3)OCO4)=NS(=O)(=O)N2C)c1 | . | -62 | . | . | . | .
COc1ccc(NC(=O)C(NS(=O)(=O)c2cccc3nsnc23)c2ccccc2)cc1 (stereo not drawn) | . | / | . | / | / | .
CCOC(=O)/C(=N/Nc1ccc(C)cc1)S(=O)(=O)c1ccc(Cl)cc1 | 16µM | . | . | . | ? | .
COc1cc(NC(=O)N2CCC(CN3CCCCCC3)CC2)cc(OC)c1OC | / | / | / | / | / | .
Cc1nc(N2C(=O)c3oc4ccccc4c(=O)c3C2c2ccccc2F)sc1C (stereo not drawn) | . | / | . | / | / | .
Cc1ccc(NC(=O)Cn2c(=O)ccc3cc(S(=O)(=O)N4CCCC4)ccc32)cc1C | . | / | . | / | / | .
Cc1cccc(NS(=O)(=O)c2ccc3c(c2)C(C)(C)C(=O)N3C)c1 | . | / | . | / | / | .
Cc1sc(NC(=O)CSC2=NCCS2)nc1-c1ccccc1 | . | . | . | . | 8.9µM | .
O=C(C1CCCCC1)N1CCCn2c1nc1ccccc12 | . | . | . | . | . | .
CCOC(=O)C1(Cc2ccc(Cl)cc2)CCN(Cc2nccn2CC)CC1 | . | . | . | . | . | .
CCOC(=O)CNC(=O)N1[C@H](c2cccs2)[C@@H](C)C(=O)[C@@H](C)[C@@H]1c1cccs1 | . | / | . | / | / | .
Cc1ccc(-n2nc(C(=O)Nc3ccc(Cl)cn3)c3c4ccccc4n(C)c3c2=O)cc1 | ? | / | . | / | / | .
CCOC(=O)c1c(NC(=O)C(=O)N/N=C/c2ccc(OCC)cc2)sc2c1CCCCC2 | 16µM | . | . | . | . | .
CCOc1ccccc1C(=O)Nc1ccccc1-c1ccccc1 | 15µM | . | ? | . | 21µM | .
O=C(COC(=O)c1ccccc1O)Nc1cccc2ccccc12 | . | . | . | . | . | .
CCSc1ccc([C@@H]2[C@H]3C(=O)N(CC)C(=O)[C@H]3[C@]3(C(=O)OC)CCCCN23)cc1OC | . | . | ? | . | ? | 63
COc1ccc(-c2nn3c(-c4cccc(C)c4)nnc3s2)cc1OC | 16µM | . | . | ? | ? | .
CC(C)[C@@H]1Cc2[nH][nH]c(=O)c2[C@H](C)O1 | ? | . | . | / | / | .
SMILES | KB-V1 MDR tox | D3 antag | KB-3-1 tox | SW480 rereplic | MCF10A rerep | D3 ag
Cc1cc2ccccc2n2c(SCC(=O)Nc3cccc(C(F)(F)F)c3)nnc12 | . | / | . | / | / | .
COc1cccc(COc2ccccc2C2Nc3ccc(Br)cc3C(=O)N2NC(=O)c2ccncc2)c1 (stereo not drawn) | 8.2µM | -55.3 | ? | ? | . | .
O=C(C1CCN(S(=O)(=O)c2c(Cl)cccc2Cl)CC1)N1CCCCCCC1 | . | ? | . | 4.1µM | . | .
CCOC(=O)c1c(C)c(C(=O)Nc2ccc(N(C)C)cc2)c(C)n1CC | 4.1µM | . | 7.3µM | 10µM | 6.5µM | .
CCCCCOc1ccc(Br)cc1CSC(=N)N | 9.2µM | . | 12µM | ? | ? | .
COc1cc(/C=C2/SC(=S)N(Cc3ccccc3)C2=O)ccc1O | . | -61 | ? | ? | . | .
